Results from PMC7819943, “Rice protein-binding microarrays: a tool to detect cis-acting elements near promoter regions in rice”.
Over roughly 39,000 sequences, “fluorescence intensity (a.u.)” has its median near 4,300; the highest 2% begin near 39,000. What follows is part of a selection rich in the highest values, with near analogues and random picks from the rest.

target: T1, OsSMF1 (Oryza sativa, UniProt Q6ZLB0 1-436); experiment: protein-binding microarray (RPBM); PBS, 2% BSA, 51.3 ng/ul salmon testes DNA, 50 uM zinc acetate, 200 nM TF, 25 C, 1 h; high values mean tight binding; settings: protein: recombinant; tags: N-terminal polyhistidine and DsRed monomer fusion (pET32a); chain copies: 2; label: CyDye5-dUTP incorporated in the synthesized complementary strand; 3' TTTTT single-stranded linker to array surface; dsDNA, one strand shown
T1 sequence: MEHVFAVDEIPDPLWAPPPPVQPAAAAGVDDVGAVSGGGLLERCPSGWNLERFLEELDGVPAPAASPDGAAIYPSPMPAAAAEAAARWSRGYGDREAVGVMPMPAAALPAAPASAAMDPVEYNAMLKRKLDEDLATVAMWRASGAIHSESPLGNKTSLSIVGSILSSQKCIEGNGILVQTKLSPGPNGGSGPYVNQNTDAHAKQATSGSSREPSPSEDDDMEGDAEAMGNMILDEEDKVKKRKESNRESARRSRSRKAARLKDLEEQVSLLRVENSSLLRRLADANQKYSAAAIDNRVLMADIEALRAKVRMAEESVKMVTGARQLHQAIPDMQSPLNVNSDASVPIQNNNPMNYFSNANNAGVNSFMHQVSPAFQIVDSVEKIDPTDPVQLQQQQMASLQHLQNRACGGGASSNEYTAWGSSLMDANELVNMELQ
How it was run: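 Binding signal is reported as fluorescence intensity per feature (arbitrary units) from an Axon 4000B scanner. Incubation used 200 nM of each Ni–NTA-purified, N-terminally polyhistidine- and DsRed-fused transcription factor from E. coli BL21-CodonPlus on a double-stranded custom Agilent array for 1 h at 25 °C, with 50 µM zinc acetate in the buffer, followed by washing.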

Compared with “TACATTTCTTTGACAAAACTTTTATAACCAGCTGATGTGGCGGAGTCACCTAGTGCAG”, “GAGTTGTGACTGTGAGGCACACCAATGGCGGCCCATGGATCGGAGTCACCTAGTGCAG” is lower in binding signal: 11400 fluorescence intensity (a.u.) for the first, 3740 fluorescence intensity (a.u.) for the second.

First: CACTGTCCATCCATGGTGGTGGTCAGACAACCCCAGCACACGGAGTCACCTAGTGCAG
Second: TGCGATTGATTCGGTATTAGAGCCTGCATACGTGTCATCTCGGAGTCACCTAGTGCAG
The binding signal of the first is lower: 3990 fluorescence intensity (a.u.) for the first, 22100 fluorescence intensity (a.u.) for the second.

Compared with “GCCGCCGCCGCCGTCTGCACCCGCGTCAGCGCTCCACAAACGGAGTCACCTAGTGCAG”, “TCGGCCAATGCGGAGCCGTCAGCTCTCCGCTGCTCGGCTACGGAGTCACCTAGTGCAG” is higher in binding signal: 3440 fluorescence intensity (a.u.) for the first, 44400 fluorescence intensity (a.u.) for the second.

First: CTCTCCCGCCTCGCCCGTCGACGCCCGCGCCACGTGCAGCCGGAGTCACCTAGTGCAG
Second: TCTCCCAGGCCACCATCGGCGTCCACATCCCGCCGTCCGCCGGAGTCACCTAGTGCAG
The binding signal of the first is higher: 6190 fluorescence intensity (a.u.) for the first, 3510 fluorescence intensity (a.u.) for the second.

Going from “GTCGGCCCATGAATATGCTGACGTCACTTTTGAGCCCACTCGGAGTCACCTAGTGCAG” to “CGCTCTGCCGTCCGGCTCTCCGCGCGATGCTACGTGGCCGCGGAGTCACCTAGTGCAG”, the binding signal falls from 36600 fluorescence intensity (a.u.) to 5480 fluorescence intensity (a.u.).

Going from “CATGAGGAGGATGCTGACGTCTCGAGGTGAAGGCCGCAATCGGAGTCACCTAGTGCAG” to “CGGCCGCCGCGACACCCGCCGCCACGTCGCCCCGCCACGCCGGAGTCACCTAGTGCAG”, the binding signal rises from 4970 fluorescence intensity (a.u.) to 9460 fluorescence intensity (a.u.).

First: TCCAGATCTTGGCGCCGCCGGATCCCGTCAGTCTCCACAACGGAGTCACCTAGTGCAG
Second: CCTCTCCAGTACGCGTCGCCCCGCCACGTCAGCGACTGGCCGGAGTCACCTAGTGCAG
The binding signal of the first is higher: 48300 fluorescence intensity (a.u.) for the first, 41600 fluorescence intensity (a.u.) for the second.

Compared with “GCCTCCACCTCGCTGCTGCTCCGCCAGCTAGTAGCCGCCACGGAGTCACCTAGTGCAG”, “CCATCTCGGCCCATGAGGATGCTGACGTCACCGCGTCGTCCGGAGTCACCTAGTGCAG” is higher in binding signal: 3350 fluorescence intensity (a.u.) for the first, 42700 fluorescence intensity (a.u.) for the second.

First: GACATTTACATGTACTGATTGCTGATTGCCATTGATTCATCGGAGTCACCTAGTGCAG
Second: CAGTGTTACATCATCGACCGGTTATCATCTTTGTTTCGATCGGAGTCACCTAGTGCAG
The binding signal of the first is higher: 22800 fluorescence intensity (a.u.) for the first, 3580 fluorescence intensity (a.u.) for the second.

Going from “TTGCACATGCTGATTATTACATATTGCTACGTCCTTTTGCCGGAGTCACCTAGTGCAG” to “GGTGTGTATTGACGCACCACGTATGTCTATCTTCTTTCGTCGGAGTCACCTAGTGCAG”, the binding signal rises from 3230 fluorescence intensity (a.u.) to 3820 fluorescence intensity (a.u.).

Compared with “TGGCCGGAATCACACGCACAAGGTGCTGCGTCACCTATAACGGAGTCACCTAGTGCAG”, “CACGATCCATCATATCGCTTGAGCTAGCCACAACACACAACGGAGTCACCTAGTGCAG” is higher in binding signal: 9040 fluorescence intensity (a.u.) for the first, 22100 fluorescence intensity (a.u.) for the second.

First: GCATGGTGGCGGCGGGAAGGAGGAGTGGGGCGGCGGGTGCCGGAGTCACCTAGTGCAG
Second: CGAGTGCCACGCGTGCGCCCACCGCCACGTCACCGATCCCCGGAGTCACCTAGTGCAG
The binding signal of the first is lower: 3770 fluorescence intensity (a.u.) for the first, 53800 fluorescence intensity (a.u.) for the second.

First: CTTGGATCCAACGGCCACGGCTCTCTCATCGCCGCGCCCCCGGAGTCACCTAGTGCAG
Second: CCAGCCCCGCGCCGGCCGCCGTCCGTCCGCCCGCGCGCGGCGGAGTCACCTAGTGCAG
The binding signal of the first is higher: 46100 fluorescence intensity (a.u.) for the first, 3540 fluorescence intensity (a.u.) for the second.

First: CGTCGAACCGGCGGCGGCCCGCGCCACCCACCCTACCCGCCGGAGTCACCTAGTGCAG
Second: CCCCACCACCTCATCGATCCGCGCCACCACCCAACCCACCCGGAGTCACCTAGTGCAG
The binding signal of the first is higher: 49100 fluorescence intensity (a.u.) for the first, 4250 fluorescence intensity (a.u.) for the second.

Compared with “GCCACCGCCGCGGGCGCGGCCCCGGCCCCGGCCCCGGCCGCGGAGTCACCTAGTGCAG”, “GTCCGTCGCGCGTCACCGCGTGCCTCGCCACGCCCACGCCCGGAGTCACCTAGTGCAG” is higher in binding signal: 3390 fluorescence intensity (a.u.) for the first, 5090 fluorescence intensity (a.u.) for the second.

Going from “CCCGCCGCGCCGCGTCCCGGCCACCGCGCCGCCCGCCGCGCGGAGTCACCTAGTGCAG” to “GGGCAGATCCGGCGCCCGACGCCGGCGGATCCGCCGTCGTCGGAGTCACCTAGTGCAG”, the binding signal rises from 4250 fluorescence intensity (a.u.) to 32500 fluorescence intensity (a.u.).

Going from “TCCCGCTCACCACCACGCCACGTCACCGATCCGCGCAACCCGGAGTCACCTAGTGCAG” to “GGGCCCCGCAGGCGCAGGCGCAGCGGTACGCCGTCGTCGGCGGAGTCACCTAGTGCAG”, the binding signal rises from 22400 fluorescence intensity (a.u.) to 54200 fluorescence intensity (a.u.).

Going from “GAAGCCATCCACGCGGCACCATCGGACGGCTCTCGCGCCCCGGAGTCACCTAGTGCAG” to “ACACATGCTTCAAGTGGCTAAGAGGGCATCCTCCCTTTTACGGAGTCACCTAGTGCAG”, the binding signal rises from 5210 fluorescence intensity (a.u.) to 16000 fluorescence intensity (a.u.).

Going from “TAACTTCTTGCAGAAATGCCTCGTCATCGGTGACGCCGTTCGGAGTCACCTAGTGCAG” to “AAATTTGATCCTCGCACACCAGCTCAGCTACAGATGACATCGGAGTCACCTAGTGCAG”, the binding signal falls from 4870 fluorescence intensity (a.u.) to 4230 fluorescence intensity (a.u.).

Going from “TTTGCATGCTTCATTACCACCTTCATCCACGTTGAAAGTACGGAGTCACCTAGTGCAG” to “GCACATCGCGCTCGCCGAAGCAGAACCACGCGGCCACCGGCGGAGTCACCTAGTGCAG”, the binding signal falls from 4160 fluorescence intensity (a.u.) to 3240 fluorescence intensity (a.u.).

Compared with “CGCAGCAAGCGTCACGTCACCAACTGTTTGCTCCAACTGTCGGAGTCACCTAGTGCAG”, “AAGAAACAACACACGTTAGCATTTCACTGCTATTAAGTTCCGGAGTCACCTAGTGCAG” is lower in binding signal: 9370 fluorescence intensity (a.u.) for the first, 5010 fluorescence intensity (a.u.) for the second.

First: GACGTTAGTGATCAGCTGGGTTAATTAATTACGTGGCTAACGGAGTCACCTAGTGCAG
Second: GCTGCTGCACCACGTCCTTCCTCTTCCTCGCCCCACCACCCGGAGTCACCTAGTGCAG
The binding signal of the first is higher: 7210 fluorescence intensity (a.u.) for the first, 6380 fluorescence intensity (a.u.) for the second.

Compared with “CTCGCTGCTTCGCCCGCCACGTCACCCTCCTCCTCCTCCCCGGAGTCACCTAGTGCAG”, “TTCGCGCGCCACCTCCTCGCGCTCGCCTGCTTCTTCTCCCCGGAGTCACCTAGTGCAG” is lower in binding signal: 62000 fluorescence intensity (a.u.) for the first, 3380 fluorescence intensity (a.u.) for the second.

First: AAAACCTGACTTTGCATCATTAGACGATTTGTCCATTGAACGGAGTCACCTAGTGCAG
Second: GGCTAGCCAGCGACCGACCGGCGGCCACCGTGGCGGGATTCGGAGTCACCTAGTGCAG
The binding signal of the first is lower: 3160 fluorescence intensity (a.u.) for the first, 4850 fluorescence intensity (a.u.) for the second.

Going from “AGGTACGTAAATTTTATATATTCCATATGAGCTCTAAATACGGAGTCACCTAGTGCAG” to “AGGAGGTAGGATAGTTCCCTCCGTAATGGATCGAGGATGTCGGAGTCACCTAGTGCAG”, the binding signal rises from 3580 fluorescence intensity (a.u.) to 42000 fluorescence intensity (a.u.).

Compared with “GTAGTCGTAATGTCATCGTCATCGACATCGATGTGTTGCTCGGAGTCACCTAGTGCAG”, “CACGCAGTAGGGATCGAGGATGTCGTACGCGTACCTCTTCCGGAGTCACCTAGTGCAG” is higher in binding signal: 4940 fluorescence intensity (a.u.) for the first, 26100 fluorescence intensity (a.u.) for the second.

First: TCCTTCTTCCTTGGCCTCTTCCTAATGACAAGCCCTTGCGCGGAGTCACCTAGTGCAG
Second: GCTCTTGAGAATGTTGCTGAGTTGTCAGCTCTCTCCACCCCGGAGTCACCTAGTGCAG
The binding signal of the first is lower: 3610 fluorescence intensity (a.u.) for the first, 15700 fluorescence intensity (a.u.) for the second.
